# This is a sample that favours compounds with a hit; in the whole collection about 5.3% have one here.
# HCV inhibitor: blocks hepatitis C virus; Huh7.5.1 HCVcc-Cre infection, luciferase reporter, 44 h; Potency, µM (top dose mostly 41.8 µM), without a hit: at the highest dose activity change, negative = inhibition, hits mostly inhibitors; 340,000 tested, 3.4% active; AID 651820; active = well fitted inhibition curve with a large enough effect; inconclusive = small, poorly fitted or top-dose-only effect, or another doubt; inactive = no such curve, though single readings can be large or run the other way
#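 HCVcc-Cre virus at an moi near 0.5 was added right after compound to cells cultured 4 h from seeding (1,000 cells/well). Luciferase activity was determined 44 h later, 15 min after substrate addition at RT.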
# Vaccinia Venus: inhibitors of vaccinia virus (Venus reporter); Vaccinia virus Venus reporter expression, fluorescence; Potency, µM (titrated, usually from 36.5 µM), inactives show top-dose activity change, negative = inhibition, usual class: inhibitors; 330,000 tested, 0.46% active; AID 720580; calls by dose curve; tested in A549 cells; note: nearly all actives have a fitted effect of over 30% in size
# FMDV inh: blocks foot and mouth disease virus | FMDV antiviral cell-based qHTS | Potency, µM (top dose mostly 57.9 µM), for the others: at the top dose activity change, negative = inhibition, hits mostly inhibitors | 410,000 tested, 1.2% active; calls by dose curve; tested in HEK293T cells; note: read-out not given here; nearly all actives have a fitted effect of over 45% in size
# LASV entry inh: Lassa virus entry inhibition; 300,000 tested, 1.2% active; Lassa virus pseudotype entry inhibition, cell reporter; Potency, µM (titrated, usually from 37.9 µM), for inactives: top-dose activity change, negative = inhibition, hits mostly inhibitors; calls by dose curve; tested in HEK293 cells; note: nearly all actives have a fitted effect of over 50% in size
# MARV entry inh: inhibitors of Marburg virus binding or cell entry; Potency, µM (doses to about 37.8 µM), for the others: at the highest dose activity change, negative = inhibition, hits mostly inhibitors; Marburg virus pseudotyped entry inhibition, cell reporter; 300,000 tested, 1.8% active; calls by dose curve; tested in HEK293 cells
# VACV mCherry inh: vaccinia inhibition (mCherry reporter); Vaccinia virus mCherry reporter infection, fluorescence; Potency, µM (series often up to 36.5 µM), for inactives: at the top dose activity change, negative = inhibition, most hits filed as inhibitors; 310,000 tested, 0.63% active; calls by dose curve; tested in A549 cells; note: nearly all actives have a fitted effect of over 35% in size
# * hit, by the source's call; i = inactive; u = inconclusive; x = no result shown; ! = not active in a repeat; [ ] = dose if it differs, or a comment. % is set by controls: 0 for no effect and ±100 for the full control effect; potency is the fitted concentration of half-maximal effect.
SMILES,HCV inhibitor,Vaccinia Venus,FMDV inh,LASV entry inh,MARV entry inh,VACV mCherry inh
CCOC(=O)N1CCC(NC(=O)c2c(C)nn(-c3cccc(C)c3)c2-n2cccc2)CC1,x,-9%,-26%,u,x,-11%
O=C(Nc1cccc(S(=O)(=O)N2CCOCC2)c1)c1ccc2c(=O)n3c(nc2c1)CCCCC3,7.1µM*,u,u,u,u,u
CCCn1c(SCC(=O)Nc2cccc(S(=O)(=O)NC3=NCCCCC3)c2)nc2ccccc2c1=O,-18%,-22%,32µM*,-23%,u,-13%
Cc1cc(C)cc(N(CC(=O)NC2CCCCC2)C(=O)c2ccc(C)s2)c1,11µM*,-19%,x,-1%,u,-21%
CCN(CC)C(=O)c1cccc(-c2csc(C(C)(O)c3ccncc3)n2)c1 (configuration not stated),x,-23%,25µM*,x,x,1%
COC(=O)[C@@]12OC[C@]34[C@H]([C@@H](O)[C@@H]1O)[C@@]1(C)C(=O)C(O[C@@H]5OC(CO)[C@@H](O)[C@@H](O)[C@@H]5O)=C[C@@H](C)[C@@H]1C[C@H]3OC(=O)[C@H](OC(=O)/C=C(\C)C(C)(C)OC(C)=O)[C@@H]24 (some centres not stated),11µM*,8.9µM*,0%,x,x,8.9µM*
Cc1cc(O)c2c(c1O)C(=O)c1c(O)cc(C)c(O)c1C2=O,x,6%,-15%,x,x,-4%
Cc1ccc(-c2noc(C3CCCN(C(=O)c4ccc(F)cc4F)C3)n2)cc1 (configuration not stated),u,x,-29%,u,1%,x
CCN1CCN(c2cc(C)c3cc(NC(=O)/C=C/c4cccc(OC)c4OC)ccc3n2)CC1,x,u,-12%,u,7.1µM*,u
COCOCCn1cc(CN2CCS(=O)(=O)N(Cc3ccc(-c4ccc(Cl)c(Cl)c4)cc3)C(C)C2=O)nn1 (configuration not stated),x,13µM*,u,-7%[46.1 µM],x,u
CCOC(=O)c1c[nH]n(-c2ccc(C)cc2)c1=O,3%,-13%,19%,3%[46.1 µM],-1%[46.1 µM],i
COC(=O)c1cc(NS(=O)(=O)c2ccc(C)c3ccccc23)ccc1N1CCOCC1,22µM*,-29%,46%,u,u,-6%
O=C(Nc1ccc([N+](=O)[O-])cc1)N1CCc2ccccc2C1,10µM*,-18%,33%,15%,-22%,-3%
Cn1c(=O)c2nncnc2n(C)c1=O,-4%[0.335 µM],-8%,-16%,8%,1%,i
O=C(Nc1ccccc1Br)C1CC(=O)N(c2ccc3c4c(cccc24)CC3)C1 (configuration not stated),u,0%,-3%,u,10µM*,-13%
Cc1ccc(SCc2cc(=O)[nH]c(Nc3nc(C)c4cccc(C)c4n3)n2)cc1,x,-6%,22%,-51%[14.3 µM],9.2µM*,-7%
CCN(CCCNC(=O)c1ccc(Sc2ccc(Cl)cc2)c(NC(C)=O)c1)c1cccc(C)c1,x,-16%,-17%,11%[46.1 µM],x,-10%
Cc1ccc(O[C@@H]2[C@H](O)CO[C@H]2C=CC#Cc2ccc(C(C)(C)C)cc2)cc1,x,x,x,u,-35%[14.2 µM],x
NC(=O)c1ccc(NC(=O)CCc2nc3ccccc3s2)cc1,-9%,x,0%,x,x,x
CCNc1nc(NCC)nc(-n2cc(C(=O)c3cc(Cl)ccc3O)cn2)n1,x,-25%,x,x,x,u
CCCCCN(CCCCC)c1ccc(/C=C/c2ccnc3ccccc23)cc1,x,37%,x,x,x,50%
COc1ccc(/C=N/NC(=O)c2cccc(OC(F)(F)C(F)F)c2)c(OC)c1OC,u,-7%,-21%,10µM*,23%,-6%
CCCCCCn1c(=O)n2n(c1=O)C[C@]1(OC(=O)NCC3CCCCC3)CN(S(=O)(=O)c3ccc(C)cc3)C[C@]1(O)C2,x,10µM*,u,x,x,u
CCCCCCCOc1ccc(CC(=O)NO)cc1,x,-19%,x,x,x,-22%
CCN(CC)c1ccc2c(O)cc(=O)oc2c1,11%,-7%,0%,24%,15%[46.1 µM],i
SMILES,HCV inhibitor,Vaccinia Venus,FMDV inh,LASV entry inh,MARV entry inh,VACV mCherry inh
CCn1c(CCNC(=O)c2cccs2)nnc1SCC(=O)Nc1cccc(Cl)c1,2%,x,-10%,6%,-28%,x
C=CCNCC(=O)Nc1sc2c(c1C(=O)Nc1ccc(OC)cc1OC)CCC2,10µM*,x,-27%,x,x,x
COC(=O)c1ccc(S(=O)(=O)N2CCCN(Cc3ccc(F)cc3)CC2)n1C,11µM*,x,u,x,x,x
COc1ccc(C2NCc3ccc4c(c3-n3cccc32)OCO4)cc1O (configuration not stated),0.56µM*,u,-13%,u,0.63µM*,x
COc1ccc2c(CNCc3cccs3)c(C(=O)O)n(Cc3cccc(F)c3)c2c1,x,-11%,41%,-13%[46.1 µM],x,-8%
COc1cc([N+](=O)[O-])cc(/C=N/NC(=O)c2ccc(C)nc2)c1O,u,0%,-1%,u,u,-12%
Cc1ccc(-c2csc(N3CCC(C(N)=O)CC3)n2)cc1,x,x,44%,x,x,x
O=C(c1cc2nc(-c3ccccc3)cc(C(F)(F)F)n2n1)N1CCN2CCCC2C1 (configuration not stated),8.9µM*,-21%,-23%,u,3%[46.1 µM],-14%
Cc1nn(-c2ccccc2)c(N2CCCC2)c1/C=N/NC(=O)c1cc(-c2ccccc2)nc2ccccc12,u,3%,u,-29%,u,-15%
Cc1ccc(-n2cccn2)c(CN2CCCC(C(=O)c3ccc4c(c3)OCO4)C2)c1 (configuration not stated),u,-17%,-23%,u,10µM*,i
COc1ccc(/C=C/C(O)=C2/C(=O)N(C)C3(C)CC2c2ccccc2O3)cc1 (configuration not stated),-17%,x,14µM*,u,8.2µM*,x
CCCCn1ccnc1C(=O)c1cccc(S(=O)(=O)N2CC(C)CC(C)C2)c1 (configuration not stated),-25%,x,9%,-13%,-30%,x
Nc1nc(SCc2ccccc2Cl)nc2nc3c(cc12)CCCC3,x,-14%,-17%,-21%[14.3 µM],-9%,-16%
O=C(NC1CCN(Cc2ccccc2)CC1)c1ccc(Cn2c(=S)[nH]c3ccc(N4CCOCC4)cc3c2=O)cc1,u,-10%,20%,u,2.8µM*,-1%
O=C(CN1C(=O)/C(=C/c2ccc(C(F)(F)F)cc2)Sc2ccccc21)NCCCN1CCOCC1,11µM*,x,-10%,x,x,x
CCOC(=O)c1ccc(NC(=O)CN2CCN(C(=O)c3ccco3)CC2)cc1,-6%,-12%,-21%,-27%,u,-8%
Cc1cn([C@H]2C[C@H](O)[C@@H](CCC(=O)NCC(c3ccccc3)c3ccccc3)O2)c(=O)[nH]c1=O,x,9%,-16%,x,x,14%
C[C@@](N)(C(=O)O)[C@@H]1C[C@@H]1C(=O)O,x,-3%,40µM*,x,x,i
Cc1nn(C)cc1CN1CCOc2ccc(C(C)(O)COc3ccccc3)cc2C1 (configuration not stated),x,u,-10%,x,x,-4%
COc1ccc(S(=O)(=O)NCCc2csc(-c3cccc(F)c3)n2)cc1OC,x,-11%,28%,12%[46.1 µM],x,-21%
CC1C/C(=C/c2ccncc2)C(=O)/C(=C/c2ccncc2)C1 (configuration not stated),u,x,10µM*,x,x,x
COc1ccc(-c2c3c(cc(C)[n+]2[O-])oc2ccc(OC)cc23)cc1,-11%,-25%,28µM*,u,-22%,-10%
C(=Nc1ccc(/C=C/c2ccnc3ccccc23)cc1)c1cccs1,x,-6%,x,x,x,3%
O=C(Nc1ccccc1O)c1ccc(NC(=O)C2CC2)cc1,-15%,-25%,4%,-20%[46.1 µM],u,-25%
